Experiment [1] in a line: NCI Yeast Anticancer Drug Screen. Data for the rad50 strain (AID 155).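 Also: 0% = growth of vehicle-only cultures of the same strain.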 Conditions: S. cerevisiae rad50 strain growth inhibition, active compounds read high. The method in brief:
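A DNA repair-deficient yeast mutant serves as the test organism; compound-induced growth inhibition is calculated against vehicle-treated cells.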

Experiment [2] can be described thus: NCI Yeast Anticancer Drug Screen. Data for the mec2-1 strain (AID 157). Conditions: S. cerevisiae mec2-1 strain, active compounds read high. In short, it runs like this:
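Each compound was tested on mec2-1 yeast, a strain altered in DNA damage repair or cell cycle control. Growth inhibition is reported relative to vehicle.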

The nature of experiment [3]: NCI Yeast Anticancer Drug Screen. Data for the sgs1 mgt1 strain (AID 161).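 Also: 0% = growth of cultures given vehicle only.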 Conditions: S. cerevisiae sgs1 mgt1 strain, active compounds read high. The method in brief:
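Test agents were incubated with a DNA-repair-mutant yeast strain. Growth was then read and compared against vehicle-treated controls.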

Experiment [4] in a line: NCI Yeast Anticancer Drug Screen. Data for the cln2 rad14 strain (AID 165).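 Also: 0% = growth equal to vehicle treated cultures.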 As to conditions: S. cerevisiae cln2 rad14 strain, active compounds read high. The method in brief: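 Test compounds were added to cln2 rad14 yeast cultures; inhibition of growth was then determined by comparison with vehicle treatment.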
Experiment [5] can be described thus: NCI Yeast Anticancer Drug Screen. Data for the bub3 strain (AID 167). Conditions: S. cerevisiae bub3 mutant strain, active compounds read high. The method in brief: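 Inhibition values come from growth of compound-treated mutant yeast normalised to vehicle-treated controls.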
Experiment [6] in a line: NCI Yeast Anticancer Drug Screen. Data for the mlh1 rad18 strain (AID 175). As to conditions: S. cerevisiae mlh1 rad18 strain growth inhibition, active compounds read high. The method in brief:
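Inhibition values reflect reduced growth of mutant yeast versus vehicle-treated controls following compound exposure; the mutations affect DNA damage repair.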

Setting [7] is: at 5.0 µM (retest, dose inferred, filed as 0.5).
[8] abbreviates: at 50.0 µM (retest, dose inferred, filed as 5.0).

This is part of a sample that, as a whole, favours compounds with a hit. Of some 79,000 tested, about 15% had one in any assay. Unmarked numbers belong to inactive results. The source made the active and inactive calls. Rule as the data show it: active = growth inhibition above about 70%; inactive = the rest. Where a SMILES comes first, the peptide text is derived from it. Bridges are numbered along the chain shown (N, C = ends). [ ]: non-standard residue; d: D form. NMeV = CN[CH](C(=O)O)C(C)C; Sar = CNCC(=O)O

Regarding `O=C(NC(Cc1ccccc1)C(=O)O)c1ccncc1` (stereo not given), the growth inhibition in experiment [1] (setting [7]) is -2%; in experiment [1] (setting [8]), -12%; in experiment [1] (at 50.0 µM), 61.6%; in experiment [2] (setting [7]) it was -1%; in experiment [2] (setting [8]), -7%; in experiment [2] (at 50.0 µM), 28.9%. The growth inhibition was 0% in experiment [3] (setting [7]); -5% in experiment [3] (setting [8]); 63.2% in experiment [3] (at 50.0 µM); -1% in experiment [4] (setting [7]); -11% in experiment [4] (setting [8]); 57.2% in experiment [4] (at 50.0 µM). The growth inhibition in experiment [5] (setting [7]) is -1%; in experiment [5] (setting [8]), -2%; in experiment [5] (at 50.0 µM), 44.1%; in experiment [6] (setting [7]), -1%; in experiment [6] (setting [8]), -6%; in experiment [6] (at 50.0 µM), 46.1%.

With `O=C(CSCc1c(F)cccc1Cl)Nc1ccc(F)c(Cl)c1`, the growth inhibition is 51% in experiment [1] (setting [7]); 39% in experiment [1] (setting [8]); 88.3% (active) in experiment [1] (at 50.0 µM); 34% in experiment [2] (setting [7]); 38% in experiment [2] (setting [8]); 91.3% (active) in experiment [2] (at 50.0 µM). Further, the growth inhibition in experiment [3] (setting [7]) was 36%; in experiment [3] (setting [8]) it was 50%; in experiment [3] (at 50.0 µM), 91.7% (active); in experiment [4] (setting [7]) it was 33%; in experiment [4] (setting [8]), 44%; in experiment [4] (at 50.0 µM) it was 90.1% (active). Further, the growth inhibition in experiment [5] (setting [7]) is 45%; in experiment [5] (setting [8]), 76% (active); in experiment [5] (at 50.0 µM), 91.5% (active); in experiment [6] (setting [7]), 49%; in experiment [6] (setting [8]), 53%; in experiment [6] (at 50.0 µM), 63.2%.

As to `CC(C)C1NC(=O)C(N)C(C)OC(=O)C(C(C)C)N(C)C(=O)CN(C)C(=O)C2CCCN2C1=O` (stereo not given) (tested in a mixture with another compound) (H-TVP[Sar][NMeV]; ester 1-C; configuration not given here), the growth inhibition in experiment [1] (setting [7]) is 21%; in experiment [1] (setting [8]), 94% (active); in experiment [1] (at 50.0 µM) it was 89.1% (active); in experiment [2] (setting [7]), 10%; in experiment [2] (setting [8]) it was 97% (active); in experiment [2] (at 50.0 µM), 92.2% (active). In addition, the growth inhibition was 18% in experiment [3] (setting [7]); 91% (active) in experiment [3] (setting [8]); 90.3% (active) in experiment [3] (at 50.0 µM); 39% in experiment [4] (setting [7]); 95% (active) in experiment [4] (setting [8]); 87.5% (active) in experiment [4] (at 50.0 µM). Besides, the growth inhibition in experiment [5] (setting [7]) is 16%; in experiment [5] (setting [8]), 96% (active); in experiment [5] (at 50.0 µM) it was 90.8% (active); in experiment [6] (setting [7]) it was 11%; in experiment [6] (setting [8]) it was 95% (active); in experiment [6] (at 50.0 µM) it was 90.2% (active).

`O=S(=O)(Nc1ccccc1)c1ccccc1CC(O)(c1ccccc1)c1ccccc1`: the growth inhibition in experiment [1] (setting [7]) is 46%; in experiment [1] (setting [8]), 90% (active); in experiment [1] (at 50.0 µM), 90% (active); in experiment [2] (setting [7]) it was 67%; in experiment [2] (setting [8]) it was 94% (active); in experiment [2] (at 50.0 µM), 93% (active). In addition, the growth inhibition in experiment [3] (setting [7]) was 98% (active); in experiment [3] (setting [8]), 94% (active); in experiment [3] (at 50.0 µM), 91.2% (active); in experiment [4] (setting [7]), 59%; in experiment [4] (setting [8]), 89% (active); in experiment [4] (at 50.0 µM), 90.4% (active). Besides, the growth inhibition in experiment [5] (setting [7]) is 40%; in experiment [5] (setting [8]), 90% (active); in experiment [5] (at 50.0 µM), 90.4% (active); in experiment [6] (setting [7]), 90% (active); in experiment [6] (setting [8]) it was 90% (active); in experiment [6] (at 50.0 µM), 89.2% (active).

Regarding `C/C(=N/NC(N)=S)C(C)C`, the growth inhibition in experiment [1] (setting [7]) was 11%; in experiment [1] (setting [8]) it was 37%; in experiment [1] (at 50.0 µM), 14.3%; in experiment [2] (setting [7]), 2%; in experiment [2] (setting [8]), 2%; in experiment [2] (at 50.0 µM), -9.9%. Also, the growth inhibition in experiment [3] (setting [7]) was 2%; in experiment [3] (setting [8]), 3%; in experiment [3] (at 50.0 µM), -11.1%; in experiment [4] (setting [7]), 4%; in experiment [4] (setting [8]) it was -5%; in experiment [4] (at 50.0 µM) it was 37.6%. In addition, the growth inhibition was 1% in experiment [5] (setting [7]); -3% in experiment [5] (setting [8]); 17.4% in experiment [5] (at 50.0 µM); 2% in experiment [6] (setting [7]); -2% in experiment [6] (setting [8]); 4.8% in experiment [6] (at 50.0 µM).
